In PubChem BioAssay AID1159580 (chemical genetic matrix, 2015):
“And” between values parts separate entries of the source, which are not always exact repeats. Identical values can stand only once. The campaign covered roughly 5,500 compounds. About 2,000 (36%) were called active. Another 18% or so got no clear call; they are omitted. No stated cut-off is given here; in the data, active means normalized growth mostly below about 0.91 (no sharp cut-off); inconclusive means no clear call, values can overlap the other calls; inactive means mostly above about 0.92. Some of the results follow.

Test: chemical genetic growth profiling, strain panel (AID 1159580);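 further: tested at 20 µM; growth read once vehicle control cultures reached saturation at 30 °C; 1 = growth at the plate median or of vehicle wells; lower values mean less growth of the strain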
Settings: S. cerevisiae deletion strains, growth OD

Measured: normalized growth

CNCc1ccccc1
inactive: locus YAL013W, strain DEP1, active compounds read low 0.994 | locus YAL021C, strain ccr4, active compounds read low 1.01 | locus YAL026C, strain drs2, active compounds read low 1.02 | locus YAL030W, strain snc1, active compounds read low 1.02 | locus YBL061C, strain skt5, active compounds read low 1.03 | locus YBR009C, strain hhf1, active compounds read low 1.02 | locus YBR021W, strain FUR4, active compounds read low 1.03 | locus YBR023C, strain chs3, active compounds read low 1.03 | locus YBR171W, strain sec66, active compounds read low 1.03 | locus YBR229C, strain ROT2, active compounds read low 0.965 | locus YBR231C, strain swc5, active compounds read low 1.01 | locus YBR279W, strain paf1, active compounds read low 1.02 | locus YCL011C, strain gbp2, active compounds read low 1.02 | locus YCL016C, strain dcc1, active compounds read low 1.02 | locus YCL029C, strain bik1, active compounds read low 0.984 | locus YCL061C, strain MRC1, active compounds read low 1.01 | locus YCL069W, strain vba3, active compounds read low 1.02 | locus YCR088W, strain abp1, active compounds read low 1.03 | locus YDL005C, strain med2, active compounds read low 1.02 | locus YDL035C, strain GPR1, active compounds read low 1 | locus YDL040C, strain nat1, active compounds read low 1 | locus YDL074C, strain BRE1, active compounds read low 1.05 | locus YDL101C, strain DUN1, active compounds read low 0.982 | locus YDL134C, strain PPH21, active compounds read low 0.992 | locus YDL185W, strain tfp1, active compounds read low 0.987 | locus YDL192W, strain arf1, active compounds read low 0.997 | locus YDR001C, strain nth1, active compounds read low 1.02 | locus YDR069C, strain doa4, active compounds read low 1.01 | locus YDR101C, strain arx1, active compounds read low 1.05 | locus YDR137W, strain rgp1, active compounds read low 1.04 | locus YDR159W, strain sac3, active compounds read low 1.05 | locus YDR162C, strain NBP2, active compounds read low 0.957 | locus YDR195W, strain ref2 0.999 | locus YDR297W, strain sur2, active compounds read low 1.02 | locus YDR318W, strain mcm21, active compounds read low 0.965 | locus YDR334W, strain swr1, active compounds read low 1.03 | locus YDR335W, strain msn5, active compounds read low 1.02 | locus YDR388W, active compounds read low 1.01 | locus YDR392W, strain spt3, active compounds read low 1.01 | locus YDR502C, strain sam2, active compounds read low 1 | locus YEL003W, strain gim4, active compounds read low 1.02 | locus YEL037C, strain rad23, active compounds read low 1.02 | locus YEL061C, strain CIN8 (second series), active compounds read low 1.03 | locus YEL061C, strain CIN8, active compounds read low 0.996 | locus YER015W, strain faa2, active compounds read low 1.01 | locus YER016W, strain bim1, active compounds read low 1.02 | locus YER110C, active compounds read low 0.99 | locus YER111C, strain swi4, active compounds read low 1.02 | locus YER155C, strain BEM2 (second series), active compounds read low 1.02 | locus YER155C, strain BEM2, active compounds read low 0.987 | locus YER167W, strain BCK2, active compounds read low 0.988 | locus YFR010W, strain ubp6, active compounds read low 1.04 | locus YGL078C, strain dbp3, active compounds read low 0.999 | locus YGL086W, strain mad1, active compounds read low 1.06 | locus YGL167C, strain pmr1, active compounds read low 1.03 | locus YGL173C, strain kem1, active compounds read low 1.03 | locus YGL227W, strain vid30, active compounds read low 1.03 | locus YGL240W, strain doc1, active compounds read low 1.01 | locus YGL248W, strain PDE1, active compounds read low 0.984 | locus YGL253W, strain hxk2, active compounds read low 1.03 | locus YGR078C, strain PAC10, active compounds read low 0.981 | locus YGR135W, strain pre9, active compounds read low 0.972 | locus YGR229C, strain SMI1, active compounds read low 0.986 | locus YGR252W, strain gcn5, active compounds read low 0.908 | locus YHR013C, strain ard1, active compounds read low 1.03 | locus YHR027C, strain rpn1, active compounds read low 1.04 | locus YHR030C, strain SLT2, active compounds read low 1.01 and 0.986 | locus YHR079C, strain IRE1 (second series), active compounds read low 0.989 | locus YHR079C, strain IRE1, active compounds read low 0.975 | locus YHR094C, strain hxt1, active compounds read low 0.978 | locus YHR129C, strain ARP1, active compounds read low 1 | locus YHR142W, strain chs7, active compounds read low 1.05 | locus YHR200W, strain rpn10, active compounds read low 0.999 | locus YIL066C, strain RNR3, active compounds read low 0.992 | locus YIL073C, strain SPO22, active compounds read low 1.01 | locus YIL125W, strain kgd1, active compounds read low 1 | locus YIR030C, strain dcg1, active compounds read low 0.99 | locus YJL092W, strain hpr5, active compounds read low 1.02 | locus YJL095W, strain BCK1 (second series), active compounds read low 1.02 | locus YJL095W, strain BCK1, active compounds read low 0.95 and 0.974 | locus YJL115W, strain asf1, active compounds read low 1.03 | locus YJL129C, strain trk1, active compounds read low 1.05 | locus YJL134W, strain LCB3, active compounds read low 0.996 | locus YJL154C, strain vps35, active compounds read low 1.03 | locus YJL164C, strain tpk1, active compounds read low 1.01 | locus YJL166W, strain qcr8, active compounds read low 1.02 | locus YJL168C, strain set2, active compounds read low 0.991 | locus YJL187C, strain SWE1 (second series), active compounds read low 0.977 | locus YJL187C, strain SWE1, active compounds read low 1.03 | locus YJR043C, strain POL32, active compounds read low 1
